From PubChem BioAssay (NCATS) come the findings set out here.

This assay concerns the target N-terminal Xaa-Pro-Lys N-methyltransferase 1 (Homo sapiens) (UniProt Q9BV86). Briefly: qHTS Assay for Inhibitors of N-terminal methyltransferase 1 (NTMT1): LOPAC validation of the NTMT1 SAHH-coupled ThioGlo3 Assay (AID 1347143).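 Note: SAH from peptide methylation measured as thiol fluorescence via SAHH coupling and ThioGlo3; nearly all actives have a fitted effect of over 70% in size.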 The essentials: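 Steps: dispense 125nM NTMT1; pin-transfer test compounds at several concentrations, with 1uM RCC1-6 peptide as control; incubate 1 min; start with reagent holding 100uM SAM, 10uM SAHH, 15uM ThioGlo3; read at 0 and 30 min.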

Results filed as inconclusive are left out. Where a call stands in place of a potency, no number is given. The source made the active and inactive calls. Calls come from the whole dose curve; as a rule, active = well fitted inhibition curve with a large enough effect; inconclusive = small, poorly fitted or top-dose-only effect; inactive = no such curve, though single readings can be large or run the other way.
Potency is the fitted concentration of half-maximal effect.

Chain of N-terminal Xaa-Pro-Lys N-methyltransferase 1 (Homo sapiens) (Q9BV86 whole entry, looked up): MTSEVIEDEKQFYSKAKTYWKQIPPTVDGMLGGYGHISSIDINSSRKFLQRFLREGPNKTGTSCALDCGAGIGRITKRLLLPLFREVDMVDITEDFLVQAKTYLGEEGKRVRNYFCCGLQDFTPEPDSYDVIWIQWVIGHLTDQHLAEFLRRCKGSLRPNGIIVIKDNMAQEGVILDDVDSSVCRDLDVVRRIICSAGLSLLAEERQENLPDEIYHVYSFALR

Turning to `COc1ccc(NC(=O)/C=C/c2ccc(Cl)cc2)cc1`, the Potency entry was “inactive”.

For the compound `O=C1NC(O)=NC1(c1ccccc1)c1ccccc1`, the Potency result was “inactive”.

Consider `CC(C)(C=O)Cc1cc(C(C)(C)C)c(O)c(C(C)(C)C)c1`, for which the Potency entry is “inactive”.

As for `C[N+](C)(C)CCOP(=O)(O)OP(=O)([O-])OC[C@H]1O[C@@H](n2ccc(N)nc2=O)[C@H](O)C1O` (stereo partly drawn), the Potency result is “inactive”.

Take `N#C/C(=C\c1ccc(-c2cc(Cl)ccc2Cl)o1)C(=O)Nc1cccc2ncccc12`: the Potency was 56.2 µM (active).

As to `Cc1cc(NC2CCCCC2)nc(-n2nc(C)cc2C)n1`, the Potency result is “inactive”.

As for `CC(C)NC[C@@H](O)c1ccc(O)c(O)c1`, the Potency is 50.1 µM (active).

As for `C[C@H](Cc1ccccc1)Nc1ncnc2c1ncn2[C@@H]1O[C@H](CO)C(O)[C@H]1O` (stereo partly drawn), the Potency entry is “inactive”.

`CCCC(CCC)C(=O)OC1CC2CCC(C1)[N+]2(C)C` (stereo not drawn): the Potency entry is “inactive”.

Turning to `COCCOc1cc2nc[nH]c(=O)c2cc1OCCOC`, the Potency entry was “inactive”.

As to `CC(C)(C)c1ccc(S(=O)(=O)/C=C/C#N)cc1`, the Potency is 4.47 µM (active).

In the case of `CCCCC#Cc1nc(NC)c2ncn([C@@H]3O[C@H](CO)[C@@H](O)C3O)c2n1` (stereo partly drawn), the Potency is 39.8 µM (active).

Turning to `Cc1ccc(O)c(N=Nc2ccccc2)n1`, the Potency was 50.1 µM (active).

On to `Nc1ncnc2c1ncn2[C@@H]1O[C@H](CO)C(O)[C@H]1O` (stereo partly drawn), for which the Potency is 2.24 µM (active).

Regarding `NC(=O)C1=CN(C2OC(COP(=O)(O)OP(=O)(O)OC[C@H]3O[C@@H](n4cnc5c(N)ncnc54)[C@H](OP(=O)(O)O)C3O)C(O)C2O)C=CC1` (stereo partly drawn), the Potency entry was “inactive”.

`Nc1nc2ccc(Cl)cc2n2c(-c3ccccc3)nnc12`: the Potency entry was “inactive”.

Regarding `CC1(C)CCC=[N+]1[O-]`, the Potency entry is “inactive”.

Regarding `NCCCCC(=O)O`, the Potency entry is “inactive”.

`O=[N+]([O-])c1ccc(CSc2ncnc3c2ncn3[C@@H]2O[C@H](CO)C(O)[C@H]2O)cc1` (stereo partly drawn): the Potency entry is “inactive”.

With `CN1CC(=O)N/C1=N/C(=O)Nc1cccc(Cl)c1`, the Potency result is “inactive”.

In the case of `NCCSSCCN`, the Potency result is “inactive”.

Consider `Cn1c(=O)c2[nH]c(-c3ccccc3)nc2n(C)c1=O`, for which the Potency was 79.4 µM (active).

Regarding `Cn1cc(C2=C(c3ccc(Cl)cc3Cl)C(=O)NC2=O)c2ccccc21`, the Potency result is “inactive”.

Turning to `O=C(O)c1cc(=O)c2c(Cl)cc(Cl)cc2[nH]1`, the Potency entry is “inactive”.

On to `O=[N+]([O-])c1ccc2c(c1)S(=O)(=O)C=C2`, for which the Potency was 44.7 µM (active).

As to `S=C(S)OC1CC2CC1C1CCCC21` (stereo not drawn), the Potency entry was “inactive”.

For `C=C[C@H]1CN2CC[C@@H]1C[C@@H]2[C@@H](O)c1ccnc2ccc(OC)cc12`, the Potency was 56.2 µM (active).

For `CCN(CC)CCCCNc1ncc2cc(-c3c(Cl)cccc3Cl)c(NC(=O)NC(C)(C)C)nc2n1`, the Potency was 44.7 µM (active).

For the compound `O=C(Nc1ccc2c(c1)CCN(Cc1ncn[nH]1)C2)c1ccccc1-c1ccc(C(F)(F)F)cc1`, the Potency result was “inactive”.

Turning to `CCCCCCCCCCCCCCCCCCN(CCCCCCCCCCCCCCCCCC)CCCN(CCO)CCO`, the Potency result is “inactive”.

Consider `NCC1OC(OC2C(O)[C@@H](OC3C(O)C(N)CC(N)C3OC3OC(CO)C(O)C(O)C3N)O[C@@H]2CO)C(N)C(O)C1O` (stereo partly drawn), for which the Potency result is “inactive”.

As to `CN1C2CCC1CC(OC(=O)C(O)c1ccccc1)C2` (stereo not drawn), the Potency entry is “inactive”.

Turning to `O=S(=O)(c1cccc2c(I)cccc12)N1CCCNCC1`, the Potency is 39.8 µM (active).

Turning to `COc1cccc(C(=O)NCCN2CCN(c3ccc(Cl)cc3)CC2)c1`, the Potency result was “inactive”.

`CC(C)NCC(O)COc1cccc2ccccc12` (stereo not drawn): the Potency entry was “inactive”.

Turning to `N=c1ccn2c(n1)O[C@H]1C(O)[C@@H](CO)O[C@H]12` (stereo partly drawn), the Potency entry is “inactive”.

With `Cn1c(=O)c(-c2c(Cl)cccc2Cl)cc2cnc(Nc3ccc(N4CCOCC4)cc3)nc21`, the Potency was 56.2 µM (active).

On to `O=C(CCc1ccncc1)NNC(=O)N1Cc2ccccc2Oc2ccc(Cl)cc21`, for which the Potency result was “inactive”.
